# Results published in PubChem BioAssay (EPA / NIEHS).
# Activity calls are given as the source filed them. The calls were made as follows: active = hit-call score of the fitted dose curve at least 0.9, where 1 is the maximum; inactive = score below 0.9.
# Read-out: Matrix Metallopeptidase 9 (MMP9), MMP9 (gene 4318)
# Assay: BSK_KF3CT_MMP9: BioMAP Diversity Plus: KF3CT Assay for Matrix Metallopeptidase 9 (MMP9) Biomarker Activity (AID 2283074);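 as to AC50: MMP9 protein level quantified by ELISA in the co-culture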
# Settings: primary human keratinocytes with fibroblasts; actives raise or lower the signal
# Summary of the method: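 Human keratinocyte and foreskin fibroblast co-culture exposed to chemicals for 24 h; MMP9 biomarker measured by ELISA, bidirectional fitting relative to DMSO; cytotoxicity tracked by SRB total protein staining in parallel cultures.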
Structure (SMILES),outcome,AC50
O=C(O)CC(O)(CC(=O)O)C(=O)O,inactive,–
COc1ccc(OC(F)(F)F)cc1CN[C@H]1CCCN[C@H]1c1ccccc1,inactive,–
CS(=O)(=O)c1ccc([C@@H](C[C@H]2CCC(=O)C2)C(=O)Nc2cnccn2)cc1Cl,inactive,–
O=C1c2c(O)cccc2Cc2cccc(O)c21,–,10.2 µM (active)
Cc1c(C)c2c(c(C)c1O)CCC(C)(COc1ccc(CC3SC(=O)NC3=O)cc1)O2 (stereo not given),–,12.7 µM (active)
CCCCC(CC)COC(=O)CCCCCCCC(=O)OCC(CC)CCCC (stereo not given),inactive,–
C#CC(O)C(CC)CCCC (stereo not given),inactive,–
NCCOCCOCCN,inactive,–
COC(=O)[C@H]1[C@H]2C[C@@H]3c4[nH]c5cc(OC)ccc5c4CCN3C[C@H]2C[C@@H](OC(=O)c2cc(OC)c(OC)c(OC)c2)[C@@H]1OC,inactive,–
COC(=O)CCC(=O)OC,inactive,–
CC(=O)O,inactive,–
CC(=O)CC(c1ccccc1)c1c(O)c2ccccc2oc1=O (stereo not given),inactive,–
CC(=O)O[C@]1(C(C)=O)CC[C@H]2[C@@H]3C=C(Cl)C4=CC(=O)[C@@H]5C[C@@H]5[C@]4(C)[C@H]3CC[C@@]21C,inactive,–
c1ccc2occc2c1,inactive,–
NC1CCCCC1,inactive,–
NC(=Nc1ccccc1)Nc1ccccc1,inactive,–
CCCCC(CC)COP(=O)(OCC(CC)CCCC)OCC(CC)CCCC (stereo not given),inactive,–
O=C(N[C@@H](c1ccccc1)[C@@H]1CCCCN1)c1cccc(C(F)(F)F)c1Cl,–,30.8 µM (active)
Oc1ccccc1O,–,8.72 µM (active)
CC(=O)[C@@]1(O)CC[C@H]2[C@@H]3CCC4=CC(=O)CC[C@]4(C)[C@H]3CC[C@@]21C,inactive,–
CCCCOC(=O)CCCCC(=O)OCCCC,inactive,–
CCc1nc(N)nc(N)c1-c1ccc(Cl)cc1,inactive,–
CO[C@@H]1COCC[C@@H]1N[C@@H]1CC[C@@](C(=O)N2CCc3ncc(C(F)(F)F)cc3C2)(C(C)C)C1,inactive,–
O=C1OC(c2ccc(O)cc2)(c2ccc(O)cc2)c2ccccc21,–,29.5 µM (active)
CN(C)CCCN1c2ccccc2Sc2ccc(Cl)cc21,–,31.6 µM (active)
Nc1nc(=S)c2[nH]cnc2[nH]1,inactive,–
CC(C)OC(=O)C(C)(C)Oc1ccc(C(=O)c2ccc(Cl)cc2)cc1,inactive,–
CCCCC(CC)CO (stereo not given),inactive,–
CCCCCCC(C=O)=Cc1ccccc1,inactive,–
CCOCCOCCO,inactive,–
